# Laboratory results as given in PubChem BioAssay.
# Assays:
# PEG-3 [1] = target: PEG-3 (UniProt Q6IN02); assay: Peg3 promoter luciferase inhibitors, potency, dose response, cell-based, HeLa, CREF/GAPDH counter-screen panel (AID 624167); conditions: CREF/GAPDH counter-screens; HeLa PEG-Prom luciferase reporter, overnight, run 1, dose range 1, at 100 µM (top of the series) unless noted
# PEG-3 [2] = target: PEG-3 (UniProt Q6IN02); assay: as above; conditions: CREF/GAPDH counter-screens; HeLa PEG-Prom luciferase reporter, overnight, run 2, dose range 1, at 100 µM (top of the series) unless noted
# [3] = target: Tumor necrosis factor receptor superfamily member 10B (Homo sapiens) (UniProt O14763); assay: caspase-8 TRAIL sensitization, hit retest, confirmation, cell-based, NB7+caspase-8, with/without TRAIL, luminescence panel (AID 651596); conditions: NB7 neuroblastoma + caspase-8, TRAIL sensitization, luminescence viability, with TRAIL, mean of runs, at 10 µM, stronger effect = higher value
# Tumor necrosis factor receptor superfamily member 10B (Homo sapiens), sequence (O14763 whole entry, looked up): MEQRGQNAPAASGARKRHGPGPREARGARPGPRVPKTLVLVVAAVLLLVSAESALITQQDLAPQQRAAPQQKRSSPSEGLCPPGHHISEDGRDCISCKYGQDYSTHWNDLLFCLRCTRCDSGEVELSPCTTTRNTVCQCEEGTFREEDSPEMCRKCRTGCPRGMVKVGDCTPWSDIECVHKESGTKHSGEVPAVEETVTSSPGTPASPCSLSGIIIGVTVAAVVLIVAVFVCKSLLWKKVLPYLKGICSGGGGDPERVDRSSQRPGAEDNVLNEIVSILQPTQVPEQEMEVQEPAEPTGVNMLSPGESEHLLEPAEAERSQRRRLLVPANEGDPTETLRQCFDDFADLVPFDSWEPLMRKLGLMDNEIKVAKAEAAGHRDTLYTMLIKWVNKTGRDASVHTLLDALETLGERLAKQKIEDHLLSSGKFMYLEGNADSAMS
# [4] = as above; conditions: NB7 neuroblastoma + caspase-8, without TRAIL, luminescence viability, without TRAIL, mean of runs, at 10 µM
# [5] = inhibitors of PAF-induced NFkB signaling in CF airway cells, dose response, cell-based, uHTS hits, panel, cytotoxicity readout (AID 624344); conditions: CF bronchial epithelial cells, PAF-induced NFkB reporter inhibition, with PAF, run 1; at 79 µM (top of the series) unless noted
# [6] = as above; conditions: CF bronchial epithelial cells, PAF-induced NFkB reporter inhibition, with PAF, run 2; at 79 µM (top of the series) unless noted
# PEG-3, sequence (Q6IN02 whole entry, looked up): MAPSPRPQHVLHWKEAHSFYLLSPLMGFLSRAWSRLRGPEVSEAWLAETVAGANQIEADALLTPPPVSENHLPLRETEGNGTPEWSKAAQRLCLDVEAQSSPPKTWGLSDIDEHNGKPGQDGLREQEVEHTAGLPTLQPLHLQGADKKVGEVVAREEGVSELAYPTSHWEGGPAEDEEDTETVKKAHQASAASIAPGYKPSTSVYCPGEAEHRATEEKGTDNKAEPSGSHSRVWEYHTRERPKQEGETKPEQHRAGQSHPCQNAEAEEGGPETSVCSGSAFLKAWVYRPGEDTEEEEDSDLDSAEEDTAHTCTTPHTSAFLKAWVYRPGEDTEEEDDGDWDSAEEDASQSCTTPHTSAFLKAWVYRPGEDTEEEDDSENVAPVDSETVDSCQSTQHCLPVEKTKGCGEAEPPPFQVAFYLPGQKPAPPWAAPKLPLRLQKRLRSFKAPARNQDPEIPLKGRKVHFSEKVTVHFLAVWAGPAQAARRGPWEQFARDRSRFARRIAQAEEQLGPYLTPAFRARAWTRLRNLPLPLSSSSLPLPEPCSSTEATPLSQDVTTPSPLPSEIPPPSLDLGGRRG
compound,measurement,setting,value
CN1OC[C@@H]2CN[C@H](c3ccc(-c4cc5ccccc5o4)cc3)C[C@@H]21,inhibition,PEG-3 [1],98%
same,inhibition,PEG-3 [2],101%
same,activity,[3],90.1%
same,activity,[4],90.9%
CN1CCN(c2ccc(NC(=O)N3CCc4ccccc43)cc2)CC1,inhibition,PEG-3 [1],87.9%
same,inhibition,PEG-3 [2],92.8%
same,activity,[3],70.6%
same,activity,[4],65.9%
FC(F)Sc1ccc(NC(=S)NCC2CCCCC2)cc1,inhibition,[5],106%
same,inhibition,[6],112%
COC(=O)C1=C(C)N(Cc2ccccc2)C(=NCCc2c[nH]c3ccccc23)N[C@H]1c1cccc(C(F)(F)F)c1,inhibition,PEG-3 [1],101%
same,inhibition,PEG-3 [2],99.9%
same,activity,[3],17.3%
same,activity,[4],44.5%
CCc1nc(Cl)c(C#N)c2c1CCCC2,inhibition,[5],112%
same,inhibition,[6],105%
O=c1c2ccccc2oc2cc(C#CC3(O)CCCCC3)ccc12,inhibition,PEG-3 [1],102%
same,inhibition,PEG-3 [2],102%
same,activity,[3],87.3%
same,activity,[4],85.3%
Cc1nn(C(C)(C)C)c(C)c1/C=N/OC(=O)Nc1ccc(Cl)cc1,inhibition,PEG-3 [1],98.8%
same,inhibition,PEG-3 [2],98.3%
same,activity,[3],94.2%
same,activity,[4],91.5%
CC(C)C[C@@H](CN1CCCC1CN1C(=S)NC[C@@H]1Cc1ccc(O)cc1)N1C[C@H](Cc2ccc(O)cc2)N(CC2CCCCC2)C1=S (stereo partly drawn),inhibition,[5],102%
same,inhibition,[6],107%
Nc1nc(CCl)nc(Nc2cccc3ccccc23)n1,inhibition,PEG-3 [1],102%
same,inhibition,PEG-3 [2],100%
same,activity,[3],99.8%
same,activity,[4],98.7%
Cc1cnc(C=O)c2cccc([N+](=O)[O-])c12,inhibition,[5],110%
same,inhibition,[6],106%
Cc1ccc(C(=O)c2cncc(Br)c2)cc1,inhibition,[5],86.5%
same,inhibition,[6],93.4%
CC(C)(C)C(=O)Nc1cc2nn(-c3ccccc3)nc2cc1Cl,inhibition,PEG-3 [1],92.3%
same,inhibition,PEG-3 [2],90.1%
same,activity,[3],98.2%
same,activity,[4],97.7%
CC(=O)c1c(O)cc2c3c1OC(C)(C)C1CCC(C)(CC31)O2 (stereo not drawn),inhibition,[5],111%
same,inhibition,[6],99%
CCc1ccccc1NC(=O)CN(C)C(=O)Cn1ncc(Cl)c(Cl)c1=O,inhibition,[5],102%
same,inhibition,[6],101%
CCOC(=O)COc1ccc2ccccc2c1/C=C/[N+](=O)[O-],inhibition,[5],100%
same,inhibition,[6],97.5%
COc1cc(/C=N/NC(=O)Nc2cccc3nsnc23)cc(OC)c1OC,inhibition,[5],89.7%
same,inhibition,[6],82.7%
COc1ccc2c(=O)cc(-c3ccncc3)oc2c1OC,inhibition,[5],116%
same,inhibition,[6],103%
CC1(C)Cc2c(ccc3ccccc23)C(=O)N1,inhibition,[5],106%
same,inhibition,[6],111%
COc1cc2c(c(OC)c1OC)-c1ccc(NCc3ccccc3)c(=O)cc1C(NC(C)=O)CC2 (stereo not drawn),inhibition,[5],94.4%
same,inhibition,[6],112%
Cc1ccc(S(=O)(=O)Nc2nc3ccccc3nc2Nc2cccc(S(=O)(=O)N3CCCC3)c2)cc1,inhibition,[5],94.9%
same,inhibition,[6],103%
CC(C)OC(=O)c1cccc(C(=O)Nc2cccc(NC(=O)c3cccc(C(=O)OC(C)C)n3)n2)n1,inhibition,[5],103% [at 9.88 µM]
same,inhibition,[6],109% [at 19.8 µM]
CC(C)[C@H](CO)Nc1nc(NCc2ccc(S(N)(=O)=O)cc2)c2ncn(C(C)C)c2n1,inhibition,[5],107%
same,inhibition,[6],110%
Cc1cc(C)c(C#N)c(SCC(=O)c2ccc(Cl)cc2Cl)n1,inhibition,[5],111%
same,inhibition,[6],101%
O=C(Nc1ccc([N+](=O)[O-])cc1)Nc1ccc(Cl)cc1F,inhibition,[5],109%
same,inhibition,[6],101%
Nc1nc(N)nc(-c2ccc(Cl)c(Cl)c2)n1,inhibition,[5],116%
same,inhibition,[6],101%
Cc1cccc(C)c1NS(=O)(=O)c1ccc(-c2cnc(C3CC3)o2)cc1,inhibition,[5],112%
same,inhibition,[6],105%
Fc1ccccc1-c1csc(=Nc2cccnc2)n1CCCn1ccnc1,inhibition,[5],116%
same,inhibition,[6],94.9%
ON=C1c2ccccc2-c2cc(Br)ccc21,inhibition,[5],117%
same,inhibition,[6],106%
O=c1c(O)c(-c2ccccc2)oc2cc(O)cc(O)c12,inhibition,[5],103%
same,inhibition,[6],106%
O=C(N/N=C/c1ccccc1)c1[nH]c2ccc(Br)cc2c1-c1ccccc1,inhibition,[5],76.6%
same,inhibition,[6],79.5%
O=C(O)/C=C/c1ccc2c(-c3ccccc3)onc2c1,inhibition,[5],113%
same,inhibition,[6],105%
CCOC(=O)c1c(-c2ccc(C)cc2)csc1NC(=O)c1ccc(N2C(=O)CCC2=O)cc1,inhibition,[5],30.1%
same,inhibition,[6],81.4%
COc1ccc(-c2csc3ncnc(NCCN4CCOCC4)c23)cc1,inhibition,[5],112%
same,inhibition,[6],100%
CCCc1nc(Cl)c(C#N)c2c1CCCC2,inhibition,[5],97.8%
same,inhibition,[6],98.1%
CCOc1ccc(-n2cc(-c3ccccc3)c3c(N4CCOCC4)ncnc32)cc1,inhibition,[5],112%
same,inhibition,[6],102%
CN(C)c1ccc(-c2nn3c(-c4ccccc4Cl)nnc3s2)cc1,inhibition,[5],102%
same,inhibition,[6],65.9%
COc1ccc(-n2nc(C(=O)NCC(=O)Nc3cc(OC)c(OC)c(OC)c3)c3ccccc3c2=O)cc1OC,inhibition,[5],102%
same,inhibition,[6],101%
COCCN1Cc2cccc(C(=O)Nc3cccc(-c4nc5ccccc5[nH]4)c3)c2C1=O,inhibition,[5],95.8%
same,inhibition,[6],114%
CCCCCCCCCc1nc2sc3c(c2c(=O)n1NC(=O)c1ccc([N+](=O)[O-])cc1)CC(C)(C)OC3,inhibition,[5],80.5%
same,inhibition,[6],115%
ON=C1c2ccccc2-c2ccccc21,inhibition,[5],95.8%
same,inhibition,[6],106%
CNC(=O)c1ccc(NC(=O)C2CCN(c3ncnc4sc(C)c(C)c34)CC2)cc1,inhibition,[5],85.3%
same,inhibition,[6],72%
CC[C@@H](C(=O)[C@@H](C)[C@@H](O)[C@H](C)[C@@H]1O[C@@H]([C@@H](CC)C(=O)O)CC[C@@H]1C)[C@H]1O[C@]2(C=C[C@@H](O)[C@]3(CC[C@@](C)([C@H]4CC[C@](O)(CC)[C@H](C)O4)O3)O2)[C@H](C)C[C@@H]1C,inhibition,[5],117%
same,inhibition,[6],107%
Cc1cc(N2C(=O)C(O)=C(C(=O)c3ccc(C)o3)C2c2cccc(Oc3ccccc3)c2)no1 (stereo not drawn),inhibition,[5],64%
same,inhibition,[6],82.8%
COc1ccc(-c2oc3ccc(-c4ccc5c(c4)OCO5)cc3c2C#CC2(O)CCCCC2)cc1,inhibition,[5],101%
same,inhibition,[6],91.6%
CN(c1cccc(Cl)c1)S(=O)(=O)c1cccc(C(=O)Nc2nc3ccccc3[nH]2)c1,inhibition,[5],102%
same,inhibition,[6],99.5%
O=C(CC12CC3CC(CC(C3)C1)C2)Nc1nncs1,inhibition,[5],105%
same,inhibition,[6],100%
Cc1nn(-c2ccccc2)c(N2CCCC2)c1/C=N/NC(=O)c1cc(-c2ccccc2)nc2ccccc12,inhibition,[5],104%
same,inhibition,[6],80%
